AID504770 – E. coli YBA685 growth inhibition, screen for V. cholerae RctB inhibitors. E. coli YBA685 rctB-dependent plasmid, OD600 growth, 3 h; active compounds read low. z-score (test concentration not listed). 130,000 compounds, 0.27% hits. AID 504770; in the data active = z-score below about -2, passing the limit was not always enough
MenB inh – blocks the Mycobacterium tuberculosis MenB enzyme. P9WNP5. MenB enzyme assay, absorbance read-out. inhibition, % (concentration not given with the values). 100,000 compounds, 0.43% hits; in the data active = inhibition above about 21%, passing the limit was not always enough
Mtb MbtI inh – MbtI salicylate synthase inhibition. P9WFX0. purified MbtI enzyme, fluorescence intensity read-out. inhibition, % (concentration not given with the values). 100,000 compounds, 0.89% hits. AID 493033; in the data active = inhibition mostly above about 56%, no sharp cut-off; inactive = mostly below about 77%
PV pol inh – inhibitors of poliovirus RNA polymerase binding and polymerization. P03300. poliovirus polymerase elongation, fluorescence polarization; active compounds read low. % elongation, % (compound at 16.7 µg/mL). 150,000 compounds, 0.66% hits. AID 588519; in the data active = % elongation below about 90%
Target sequence (P03300 1749-2209 limits assumed): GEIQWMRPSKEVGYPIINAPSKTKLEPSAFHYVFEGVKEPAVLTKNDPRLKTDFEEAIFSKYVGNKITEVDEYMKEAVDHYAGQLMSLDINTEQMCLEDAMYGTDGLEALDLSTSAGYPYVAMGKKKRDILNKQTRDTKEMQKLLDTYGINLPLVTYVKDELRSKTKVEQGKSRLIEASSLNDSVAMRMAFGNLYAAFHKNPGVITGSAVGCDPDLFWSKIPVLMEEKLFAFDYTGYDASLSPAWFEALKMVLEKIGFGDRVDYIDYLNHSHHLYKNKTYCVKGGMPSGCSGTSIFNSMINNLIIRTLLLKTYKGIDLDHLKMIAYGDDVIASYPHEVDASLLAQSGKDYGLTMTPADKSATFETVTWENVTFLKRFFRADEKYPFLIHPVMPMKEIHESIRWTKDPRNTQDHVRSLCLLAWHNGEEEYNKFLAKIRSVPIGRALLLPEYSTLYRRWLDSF
Hits are given with their value; 0 = inactive; - = not tested or not shown. This is a sample that favours compounds with a hit; in the whole collection about 1.5% have one here.

SMILES | AID504770 | MenB inh | Mtb MbtI inh | PV pol inh
O=C1c2ccccc2C(=O)C2(O)OCCOC12O (configuration not stated) | 0 | 0 | 0 | 90
COc1ccc(Cl)cc1NC(=O)c1cc2c(Cl)nc3ccc(C)cc3c2s1 | 0 | 0 | 0 | 0
CSCc1nc2sc(C(=O)NC3CC3)c(C)c2c(=O)[nH]1 | 0 | 0 | 0 | 0
Cc1nn(-c2ccccc2)c2c1P(=S)(N1CCOCC1)OC(c1ccccc1)=N2 (configuration not stated) | 0 | 0 | 0 | 88.0
Cc1[nH]c(=S)sc1CC(=O)N(C)Cc1ccccc1Cl | 0 | 0 | 76 | 0
Cc1ccc(N2C(=O)N(c3ccccc3)C(=N)C2=S)cc1Cl | 0 | 0 | 0 | 68
FC(F)(F)c1n[nH]c(=S)n1/N=C/c1c[nH]c2ccccc12 | 0 | 0 | - | 0
CN(C)CCN(C)C1CCc2ccccc2C1 (configuration not stated) | 0 | 0 | 0 | 0
CC1(C)CC(=O)c2sc(NC(=O)C3=COCCO3)nc2C1 | 0 | - | - | -
CC(C)(C)NCC(O)c1ccccc1Cl (configuration not stated) | 0 | 55 | 0 | 0
N#Cc1sccc1CSc1ccc(Cl)cc1 | 0 | - | - | -
CC1=C(/C=C/C(C)=C/C=C/C(C)=C/C(=O)Nc2ccc(O)cc2)C(C)(C)CCC1 | - | 0 | 0 | 0
N/C(=N/O)c1ccccc1N | 0 | 42 | 0 | 0
O=C1C=CC(=O)N1c1ccc(N2CCOCC2)cc1 | 0 | 0 | 93 | 0
CCN(CC)C(=O)c1sc(NC(=S)Nn2cnnc2)c(C(=O)OC)c1C | 0 | 0 | 55 | 0
O=c1cc(CSc2ncccn2)c2cc3c(cc2o1)CCC3 | 0 | 0 | 0 | 0
COc1ccc(-c2nc(N)s[n+]2-c2ccccc2)cc1 | 0 | - | 97.7 | 0
Nc1nc(N)c2[nH]c(-c3ccccc3)nc2n1 | 0 | 0 | 0 | 68
O=C(/C=C/S(=O)(=O)c1ccc(Cl)cc1)c1ccc(F)cc1 | 0 | 0 | 98 | 0
O=C(c1ccccc1)N1CCn2c1nc1ccccc12 | 0 | 0 | - | 0
Clc1ccc(CSc2nc3ccccc3s2)cc1 | 0 | 0 | 0 | 0
COc1cccc(C(=O)Nc2cc3cc(OC)ccc3oc2=O)c1 | - | - | - | 85
N#Cc1c(N)cc(N)[nH]c1=S | 0 | 0 | 96.8 | 0
Cc1ccc(C2NC(=O)c3c(sc4c3CCC(C(C)(C)C)C4)N2)o1 (configuration not stated) | 0 | 0 | 0 | 0
Cc1nn(Cc2c(Cl)cccc2Cl)c(Cl)c1CN1CCN(CC(=O)N2CCCC2)CC1 | 0 | 0 | 0 | 87
SMILES | AID504770 | MenB inh | Mtb MbtI inh | PV pol inh
Nc1nc(N)c2[nH]c(C3CCCCC3)nc2n1 | 0 | 0 | 0 | 79.0
CC(C)Cn1cc(NC(=O)NCc2ccccc2Cl)c2ccccc2c1=O | - | - | - | 41
Fc1ccccc1CN1CCC(CNc2nc(-c3ccccc3)no2)CC1 | 0 | 0 | 0 | 0
CCN(Cc1ccccc1)C(c1ccccn1)c1nnnn1C1CCCCC1 (configuration not stated) | 0 | 34 | 0 | 0
Cc1nc(-c2ccc3c(c2)OCCO3)cs1 | 0 | 0 | 92 | 78
CC1CN(Cn2nc(C(=O)O)c3ccccc32)CC(C)O1 (configuration not stated) | 0 | 0 | 0 | 0
CCOC(=O)c1c(-c2cccs2)csc1NC(=O)c1ccccc1 | 0 | 0 | 0 | 0
O=S(=O)(c1cccs1)N1CCN(c2cccc(C(F)(F)F)c2)CC1 | 0 | 0 | 0 | 0
Cc1cc(C(=O)CSc2nc(N)c(C#N)cc2C#N)c(C)n1-c1ccc2c(c1)OCO2 | 0 | 0 | 0 | 0
CCOC(=O)/C(C#N)=C\N1CCOCC1 | 0 | 0 | 0 | 0
O=C(CSc1ccccc1Cl)c1ccco1 | 0 | - | 0 | 0
Cc1cccc2nc(-c3cc4ccccc4s3)oc(=O)c12 | 0 | - | - | -
CCN(CC)NC(=S)Nc1ccccc1 | 0 | 0 | 0 | 0
CCOC(=O)c1c(NC(=O)c2cc(-c3ccc(OC)c(OC)c3)on2)sc(C)c1C | - | - | - | 0
O=C(N[C@@H](Cc1ccccc1)C(=O)OCc1ccccc1)c1ccco1 | 0 | 0 | 0 | 80
CCN(CC)Cc1cc(O)c(CN(CC)CC)cc1O | 0 | - | 94 | 0
Cc1cccc(O)c1O | 0 | 0 | 85.8 | 0
COc1ccc(C(C(=O)NCc2ccccc2)N(Cc2ccco2)C(=O)c2cnccn2)cc1 (configuration not stated) | 0 | 36 | 0 | 0
O=C(C[n+]1cccc(C(=O)Nc2ccccc2)c1)c1ccc(N2C(=O)c3ccccc3C2=O)cc1 | 0 | 0 | 57.1 | 0
CCN1CCSc2ccc(C(=O)NCCN3CCOCC3)cc21 | 0 | 0 | 0 | 0

Screening results: PubChem, ICCB-Longwood Screening Facility, Harvard Medical School
